D1 antag: Antagonist of Human D 1 Dopamine Receptor: qHTS; 360,000 compounds, 3.2% hits; activity change, negative = inhibition, % at 10 µM; D(1A) dopamine receptor (Homo sapiens), P21728; HEK293 TREx D1 cells, calcium flux, dopamine EC80; hits give low values; in the data active = activity change below about -30%; note: % is set by controls: 0 for no effect and ±100 for the full control effect
Target sequence (P21728 whole entry, looked up): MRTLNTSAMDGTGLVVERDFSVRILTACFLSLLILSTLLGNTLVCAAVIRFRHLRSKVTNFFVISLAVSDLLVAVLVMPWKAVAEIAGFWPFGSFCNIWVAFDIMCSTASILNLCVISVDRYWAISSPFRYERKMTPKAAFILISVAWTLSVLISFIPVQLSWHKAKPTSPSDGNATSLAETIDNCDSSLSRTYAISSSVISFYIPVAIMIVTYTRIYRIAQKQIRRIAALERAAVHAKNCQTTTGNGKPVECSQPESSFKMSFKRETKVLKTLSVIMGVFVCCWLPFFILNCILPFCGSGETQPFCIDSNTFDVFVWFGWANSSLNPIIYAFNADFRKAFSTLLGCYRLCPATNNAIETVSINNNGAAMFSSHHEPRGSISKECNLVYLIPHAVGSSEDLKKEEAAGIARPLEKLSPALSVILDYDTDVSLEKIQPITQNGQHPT
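HEK293 T-REx cells expressing inducible, force-coupled D1 receptor; no-wash Ca dye, 30–90 min RT. Cmpd → 180 s read at 1 Hz → EC80 DA → 180 s read.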
D1 potentiator: Potentiators of Human D1 Dopamine Receptor: qHTS; D(1A) dopamine receptor (Homo sapiens), P21728; HEK293 TREx D1 cells, calcium flux, dopamine EC20 potentiation; potentiation, % at 10 µM; 360,000 compounds, 0.036% hits; AID 504651, 2011; in the data active = potentiation above about 30%; note: 0% is about no effect
D1 agonist: Allosteric Agonists of the Human D1 Dopamine Receptor: qHTS | AID 504660, 2011 | HEK293 T-REx D1 cells, calcium flux, agonist mode | 360,000 compounds, 1% hits | activation, % at 2 µM | D(1A) dopamine receptor (Homo sapiens), P21728; note: 0% is about no effect
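Inducible HEK293 T-REx D1 cells, force-coupled to calcium signalling, were plated at 4000 cells/well with tetracycline and held overnight at 30 C. After no-wash calcium dye loading, compound-evoked calcium rise over 180 s flagged agonists.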
TRHR ag: qHTS for Small Molecule Agonists and Allosteric Enhancers of Human TRH Receptor: Primary Screen for Agonists; 360,000 compounds, 0.18% hits; activation, % at 2 µM; TRHR cells, calcium flux fluo-8, FDSS agonist mode; Thyrotropin-releasing hormone receptor (Homo sapiens), P34981; note: 0% is about no effect
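Steps: seed TRHR cells overnight; add fluo-8 no-wash Ca dye, RT 30 min–1.5 h; record 10 s baseline; pin-transfer compounds; monitor fluorescence 1 cycle/s for the agonist window. Calcium increases flag candidate agonists.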
TRHR enhancer: qHTS for Small Molecule Agonists and Allosteric Enhancers of Human TRH Receptor: Primary Screen for Enhancers; enhancement, % at 2 µM; 360,000 compounds, 0.66% hits; TRHR cells, fluo-8 calcium fluorescence, EC20 TRH enhancement; in the data active = enhancement above about 30%; note: 0% is about no effect
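TRHR-expressing cells loaded with fluo-8 calcium dye were read kinetically (ex 480/em 530) during compound addition, then stimulated with an EC20 of TRH (10 nM final). Enhancement of the Gq-mediated intracellular calcium response was scored.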
Active calls of the source: *; ! = repeats disagree. Shown are actives, neighbours in structure and some others; about 4.7% of the full set was active somewhere. Cut-off read from the data, not from the text of the source, unless noted: active = activation above about 30%; inactive = the rest.

SMILES	D1 antag	D1 potentiator	D1 agonist	TRHR ag	TRHR enhancer
O=C(Nc1ccc(Oc2cccc(C(F)(F)F)c2)nc1)c1ccco1	-40.6*	-1.1	12.3	1.8	-3.8
Cc1ccc(CCNC(=O)c2ccc(Nc3nc4ccccc4n4nnnc34)cc2)cc1	10.0	1.8	-0.7	0.5	-0.6
CCCC[C@]12Cc3cc(C#N)ccc3C(O1)c1c(cc(C)n(Cc3ccccc3)c1=O)O2	8.1	0.3	-0.1	0.3	22.4
O=C1COc2ccc(C(=O)COC(=O)Cc3ccc(Cl)cc3)cc2N1	0.7	3.7	5.5	1.3	35.7*
Cc1ccc(C2C=C(c3ccccc3)Nc3nc(NS(C)(=O)=O)nn32)cc1 (stereo not drawn)	7.9	-5.2	19.2	12.5	2.8
Cc1ccc(CN2COc3ccc4c(-c5ccccc5)cc(=O)oc4c3C2)cc1	-17.3	-2.4	10.6	0.6	55.3*
COc1ccc(-c2cc(C(F)(F)F)n3nc(C(=O)Nc4cccc(Cl)c4C)cc3n2)cc1	-8.4	-3.9	-0.1	1.5	38.7*
O=C(NCc1cccnc1)C(=O)NCC(c1cccnc1)N1CCN(c2ccc(F)cc2)CC1 (stereo not drawn)	1.4	-5.5	5.3	0.0	9.2
CC(=O)N(C)c1ccc(NC(=O)COc2ccc(Br)cc2C)cc1	-54.7*	-8.2	17.4	0.0	0.4
O=C(NCc1ccon1)C1CCC(=O)N(Cc2cccc(C(F)(F)F)c2)C1 (stereo not drawn)	7.5	-6.9	0.5	1.9	2.0
O=C(COc1ccc(Cl)cc1)Nc1ccc(C(=O)NCc2cccnc2)cc1	5.6	-4.2	9.7	0.0	1.2
CC1(C)CC(C(N)=S)CCO1 (stereo not drawn)	-37.0*	-6.8	1.5	-0.1	7.0
CCc1ccc(Nc2cc(C(=O)NCCCN3CCOCC3)c3ccccc3n2)cc1	-26.2	-6.5	50.7*	-0.5	10.9
CN1CCN(CCCNC(=O)CCC(=O)N2CCOc3ccccc32)CC1	19.8	7.2	3.3	0.2	5.2
COc1cccc2cc(C(C)=O)c(=O)oc12	-23.1	-1.4	0.9	0.8	7.1
COc1ccccc1C(=O)Nc1ccc(OCC(=O)N2CC(C)OC(C)C2)cc1 (stereo not drawn)	2.7	-5.8	0.6	0.7	4.3
O=C(NCCc1c[nH]c2ccccc12)c1ccco1	-9.7	-0.8	5.8	-0.4	-2.4
Cc1ccc(CNC(=O)C2CCC(=O)N2Cc2ccccc2Cl)cc1 (stereo not drawn)	-3.9	-2.0	2.9	0.1	5.4
CCOC(=O)c1cc(NC(=O)c2ccc(C)cc2)c(=O)n2c1oc1ccc(Cl)cc12	1.6	-1.6	5.6	0.5	3.2
COc1ccc(NC(=O)N2CCN(C(=O)c3ccco3)CC2)c(OC)c1	5.8	-6.3	1.3	1.0	0.7
CCOc1ccccc1OCCN1CCCC1	-33.6*	-1.1	5.8	0.3	-7.7
COc1ccc(CCNC(=O)C2CCC(=O)N2CCc2ccccc2)cc1OC (stereo not drawn)	-32.5*	-6.3	1.6	2.9	7.8
COC(=O)C(C)(C)ONC(=O)Nc1ccccc1[N+](=O)[O-]	-16.9	-3.0	1.9	0.3	30.6*
Cc1nc2sc3c(c2c(=O)[nH]1)CCC3	23.1	-1.4	1.4	0.6	8.7
COc1ccc(C(=S)NCS(=O)(=O)c2ccc(C)cc2)cc1	-35.3*	-4.5	5.6	-0.1	12.4
Cc1ccccc1OCC(=O)Nc1ccc(S(=O)(=O)N(Cc2ccccc2)c2ccccc2)cc1	-50.5*	0.9	4.5	1.2	-3.1
Cc1ccc(CNC(=O)CCn2cnc3ccccc3c2=O)cc1	-14.4	5.5	1.4	0.2	1.5
O=C1OC(CO)CN1Cc1ccccc1 (stereo not drawn)	-40.3*	3.5	0.1	0.1	0.5
